Screen size: about 5,500 compounds; about 2,000 (36%) were called active. Another 18% or so got no clear call; they are omitted. Rule as the data show it: active = normalized growth mostly below about 0.91 (no sharp cut-off); inconclusive = no clear call, values can overlap the other calls; inactive = mostly above about 0.92. This is one part of the list.
Assay: chemical genetic growth profiling, strain panel (AID 1159580);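 also: tested at 20 µM; growth read once vehicle control cultures reached saturation at 30 °C; 1 = growth at the plate median or of vehicle wells; lower values mean less growth of the strain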
Settings: S. cerevisiae deletion strains, growth OD

Measured: normalized growth

CC(=O)NCCc1c[nH]c2ccccc12
inactive: locus YAL013W, strain DEP1, stronger effect = lower value 1 | locus YAL040C, strain CLN3, stronger effect = lower value 1.01 | locus YCL061C, strain MRC1 (second series), stronger effect = lower value 1 | locus YDR150W, strain NUM1, stronger effect = lower value 1 | locus YER002W, strain NOP16, stronger effect = lower value 1 | locus YJR075W, strain HOC1, stronger effect = lower value 1 | locus YNL175C, strain NOP13, stronger effect = lower value 1.01 | locus YNL197C, strain WHI3, stronger effect = lower value 1 | locus YNL224C, strain SQS1, stronger effect = lower value 1.01 | locus YOR083W, strain WHI5 (second series), stronger effect = lower value 1.02 | locus YPL055C, strain LGE1, stronger effect = lower value 1

Reference: PubChem BioAssay AID1159580 (chemical genetic matrix, 2015)
